The source of these data is PMC12820563, “FoxP3 forms a head-to-head dimer in vivo and stabilizes its multimerization on adjacent microsatellites”.

Whole data set: some 16,000 sequences, median “rpm ratio (pull-down/input)” near 0.94, cut for the highest 2% near 1.7. Only a selection was taken, and the highest values are over-represented in it overall.

This test concerns the target T1, MBP-FoxP1dN (Mus musculus, UniProt P58462 326-579).
T1 sequence: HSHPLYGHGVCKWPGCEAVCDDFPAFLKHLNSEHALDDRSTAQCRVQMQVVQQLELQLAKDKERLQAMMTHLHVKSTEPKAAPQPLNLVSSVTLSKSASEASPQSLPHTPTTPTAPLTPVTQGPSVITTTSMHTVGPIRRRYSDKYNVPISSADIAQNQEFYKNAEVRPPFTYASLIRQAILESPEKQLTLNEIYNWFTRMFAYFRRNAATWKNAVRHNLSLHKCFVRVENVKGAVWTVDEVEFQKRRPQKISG
Kind of test: PD-seq (MBP pull-down with sequencing); 20 mM Tris-HCl pH 7.5, 100 mM NaCl, 1.5 mM MgCl2, 0.4 uM protein, 0.1 uM dsDNA library, 30 min, room temperature, amylose pull-down; high values mean tight binding. The conditions noted are these: protein: recombinant; tags: His6-MBP; chain copies: 2; dsDNA, one strand shown. Summed up:
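Binding is reads-per-million enrichment of pull-down over input, with replicates pooled. It comes from 30 min room-temperature incubation in Tris pH 7.5 buffer with NaCl and MgCl2 of 0.4 µM His6-MBP-tagged, N-terminally truncated mouse FoxP3 or FoxP1 fragment from E. coli with 0.1 µM Klenow-filled degenerate double-stranded DNA library, followed by amylose resin capture, three washes and Illumina sequencing of the released DNA.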
For the sequence “GATGATTGTTCTCCCAGCTGATGAATTCCTTGTGTCGAGTAAACAAATTTTCCTAATCTTTCTGTTCAAGCGCCATCTAC”, the binding signal is 0.961 RPM ratio (pull-down/input). The same measure for “GATGATTGTTCTCCCAGCTGATGAATTCGAGTTATCGAGTAAACAAATTTTCCTAATCTTTCTGTTCAAGCGCCATCTAC”: 0.96 RPM ratio (pull-down/input); for “GATGATTGTTCTCCCAGCTGATGAATTGTTTGATTCGAGTAAACAAATTTTCCTAATCTTTCTGTTCAAGCGCCATCTAC”: 1.33 RPM ratio (pull-down/input); for “GATGATTGTTCTCCCAGCTGATGAATTCTCCTTGTCGAGTAAACAAATTTTCCTAATCTTTCTGTTCAAGCGCCATCTAC”: 0.774 RPM ratio (pull-down/input). In the case of “GATGATTGTTCTCCCAGCTGATGAATTATGATTATCGAGTAAACAAATTTTCCTAATCTTTCTGTTCAAGCGCCATCTAC”, the binding signal was 1.51 RPM ratio (pull-down/input). Consider “GATGATTGTTCTCCCAGCTGATGAATTGTCATCATCGAGTAAACAAATTTTCCTAATCTTTCTGTTCAAGCGCCATCTAC”, for which the binding signal is 1.34 RPM ratio (pull-down/input). Under “GATGATTGTTCTCCCAGCTGATGAATTATATGTATCGAGTAAACAAATTTTCCTAATCTTTCTGTTCAAGCGCCATCTAC” stands 1.41 RPM ratio (pull-down/input). Take “GATGATTGTTCTCCCAGCTGATGAATTTTGTTGTTCGAGTAAACAAATTTTCCTAATCTTTCTGTTCAAGCGCCATCTAC”: the binding signal was 2.84 RPM ratio (pull-down/input).

Consider “GATGATTGTTCTCCCAGCTGATGAATTCTAAATATCGAGTAAACAAATTTTCCTAATCTTTCTGTTCAAGCGCCATCTAC”, for which the binding signal is 1.76 RPM ratio (pull-down/input). As to “GATGATTGTTCTCCCAGCTGATGAATTCCATAAGTCGAGTAAACAAATTTTCCTAATCTTTCTGTTCAAGCGCCATCTAC”, the binding signal is 0.896 RPM ratio (pull-down/input). Turning to “GATGATTGTTCTCCCAGCTGATGAATTATTCTGGTCGAGTAAACAAATTTTCCTAATCTTTCTGTTCAAGCGCCATCTAC”, the binding signal was 1.04 RPM ratio (pull-down/input). On to “GATGATTGTTCTCCCAGCTGATGAATTGCAGCTATCGAGTAAACAAATTTTCCTAATCTTTCTGTTCAAGCGCCATCTAC”, for which the binding signal is 1.15 RPM ratio (pull-down/input).

“GATGATTGTTCTCCCAGCTGATGAATTGTCCACATCGAGTAAACAAATTTTCCTAATCTTTCTGTTCAAGCGCCATCTAC”: the binding signal was 1.33 RPM ratio (pull-down/input). “GATGATTGTTCTCCCAGCTGATGAATTATCTTGGTCGAGTAAACAAATTTTCCTAATCTTTCTGTTCAAGCGCCATCTAC”: the binding signal was 0.937 RPM ratio (pull-down/input). Consider “GATGATTGTTCTCCCAGCTGATGAATTTTTACTATCGAGTAAACAAATTTTCCTAATCTTTCTGTTCAAGCGCCATCTAC”, for which the binding signal was 1.1 RPM ratio (pull-down/input). As to “GATGATTGTTCTCCCAGCTGATGAATTTCAAATATCGAGTAAACAAATTTTCCTAATCTTTCTGTTCAAGCGCCATCTAC”, the binding signal was 0.914 RPM ratio (pull-down/input). The same measure for “GATGATTGTTCTCCCAGCTGATGAATTATGAGATTCGAGTAAACAAATTTTCCTAATCTTTCTGTTCAAGCGCCATCTAC”: 0.995 RPM ratio (pull-down/input); for “GATGATTGTTCTCCCAGCTGATGAATTTTTATATTCGAGTAAACAAATTTTCCTAATCTTTCTGTTCAAGCGCCATCTAC”: 1.1 RPM ratio (pull-down/input); for “GATGATTGTTCTCCCAGCTGATGAATTTATTCTGTCGAGTAAACAAATTTTCCTAATCTTTCTGTTCAAGCGCCATCTAC”: 1.12 RPM ratio (pull-down/input). For the sequence “GATGATTGTTCTCCCAGCTGATGAATTGACAACATCGAGTAAACAAATTTTCCTAATCTTTCTGTTCAAGCGCCATCTAC”, the binding signal is 2.29 RPM ratio (pull-down/input). With “GATGATTGTTCTCCCAGCTGATGAATTCTGTATTTCGAGTAAACAAATTTTCCTAATCTTTCTGTTCAAGCGCCATCTAC”, the binding signal is 1.18 RPM ratio (pull-down/input).

Regarding “GATGATTGTTCTCCCAGCTGATGAATTAATTACATCGAGTAAACAAATTTTCCTAATCTTTCTGTTCAAGCGCCATCTAC”, the binding signal was 1.26 RPM ratio (pull-down/input). As to “GATGATTGTTCTCCCAGCTGATGAATTAGTTTTATCGAGTAAACAAATTTTCCTAATCTTTCTGTTCAAGCGCCATCTAC”, the binding signal is 1.02 RPM ratio (pull-down/input). For “GATGATTGTTCTCCCAGCTGATGAATTTTGCTATTCGAGTAAACAAATTTTCCTAATCTTTCTGTTCAAGCGCCATCTAC”, the binding signal is 1.32 RPM ratio (pull-down/input). For “GATGATTGTTCTCCCAGCTGATGAATTGCAATTCTCGAGTAAACAAATTTTCCTAATCTTTCTGTTCAAGCGCCATCTAC”, the binding signal was 1.38 RPM ratio (pull-down/input). The same measure for “GATGATTGTTCTCCCAGCTGATGAATTTTTAATATCGAGTAAACAAATTTTCCTAATCTTTCTGTTCAAGCGCCATCTAC”: 1.24 RPM ratio (pull-down/input); for “GATGATTGTTCTCCCAGCTGATGAATTTCGTTAATCGAGTAAACAAATTTTCCTAATCTTTCTGTTCAAGCGCCATCTAC”: 0.996 RPM ratio (pull-down/input). The same measure for “GATGATTGTTCTCCCAGCTGATGAATTTCTTGATTCGAGTAAACAAATTTTCCTAATCTTTCTGTTCAAGCGCCATCTAC”: 1.01 RPM ratio (pull-down/input); for “GATGATTGTTCTCCCAGCTGATGAATTGAGAGTCTCGAGTAAACAAATTTTCCTAATCTTTCTGTTCAAGCGCCATCTAC”: 0.741 RPM ratio (pull-down/input); for “GATGATTGTTCTCCCAGCTGATGAATTGTTGTCATCGAGTAAACAAATTTTCCTAATCTTTCTGTTCAAGCGCCATCTAC”: 2.36 RPM ratio (pull-down/input). In the case of “GATGATTGTTCTCCCAGCTGATGAATTCGTATTGTCGAGTAAACAAATTTTCCTAATCTTTCTGTTCAAGCGCCATCTAC”, the binding signal is 2.07 RPM ratio (pull-down/input).
